High-throughput results: PubChem BioAssay, National Center for Advancing Translational Sciences (NCATS)
Only some compounds are listed: those with a hit (about 2.3% of all), similar ones and a draw of the others.
AmpC detergent = qHTS Inhibitors of AmpC Beta-Lactamase (assay with detergent). P00811. AmpC hydrolysis of nitrocefin, absorbance 480 nm, 0.01% Triton. Potency, µM (top dose mostly 114 µM), inactives show at the highest dose activity change, negative = inhibition, actives largely listed as inhibitors. 0.041% of 370,000 active. AID 485294, 2010;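 note: 0% = no-compound wells and -100% = no-enzyme wells; nearly all actives have a fitted effect of over 25% in size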
Target sequence (P00811 whole entry, looked up): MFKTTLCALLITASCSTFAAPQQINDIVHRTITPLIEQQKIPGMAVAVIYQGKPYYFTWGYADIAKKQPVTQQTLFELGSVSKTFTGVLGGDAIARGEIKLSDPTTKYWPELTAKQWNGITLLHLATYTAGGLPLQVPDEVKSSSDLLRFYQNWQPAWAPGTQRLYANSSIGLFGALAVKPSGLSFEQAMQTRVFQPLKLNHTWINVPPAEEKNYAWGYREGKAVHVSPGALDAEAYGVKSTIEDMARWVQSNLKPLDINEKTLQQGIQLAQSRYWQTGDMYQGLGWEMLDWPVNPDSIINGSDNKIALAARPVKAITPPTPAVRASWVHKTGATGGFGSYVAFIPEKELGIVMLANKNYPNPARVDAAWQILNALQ
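AmpC (5.3 nM in the dispensed reagent) in 20 mM phosphate pH 7.0 with 0.01% (detergent screen) or 0.0001% Triton X-100 was preincubated with compounds for 15 min at room temperature. Nitrocefin was then added from an 800 uM solution, and hydrolysis was followed at 480 nm.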
AMA1 RON2 block = qHTS for Inhibitors of AMA1-RON; Towards Development of Antimalarial Drug Lead: Primary Screen; Plasmodium falciparum AMA1 (3D7) - RON2 peptide interaction; AlphaScreen AMA1-biotinylated RON2 peptide binding; Potency, µM (doses to about 58.2 µM), for inactives: at the top dose activity change, negative = inhibition, most hits filed as inhibitors; 0.2% of 360,000 active; AID 720542, 2013;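 note: 0% = vehicle wells and -100% = peptide control; nearly all actives have a fitted effect of over 45% in size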
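AMA1 (3D7) with his tag at 25 nM final met compounds first, then biotinylated RON2 peptide at 25 nM; detection used donor plus acceptor beads, 10 µg/mL apiece, read by AlphaScreen after 30 min at room temperature.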
AmpC no deterg = qHTS Inhibitors of AmpC Beta-Lactamase (assay without detergent). AmpC nitrocefin hydrolysis, absorbance 480 nm, 0.0001% Triton. Potency, µM (series often up to 57.1 µM), for inactives: at the top dose activity change, negative = inhibition, hits mostly inhibitors. 0.52% of 330,000 active;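 note: plate controls were no compound for no effect and no enzyme for full effect; nearly all actives have a fitted effect of over 20% in size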
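20 mM phosphate pH 7.0 + 0.01% (detergent screen) or 0.0001% Triton X-100; 5.3 nM AmpC reagent; cpd preinc 15 min RT; nitrocefin (800 uM stock) to start; A480 q20 s × 4 min; Activity was normalised to no-enzyme and no-compound control wells.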
Lassa entry inh = qHTS for Inhibitors of binding or entry into cells for Lassa Virus | Lassa virus pseudotype entry inhibition, cell reporter | Potency, µM (series often up to 37.9 µM), for inactives: top-dose activity change, negative = inhibition, hits mostly inhibitors | 1.2% of 300,000 active | AID 540256, 2011; calls by dose curve; tested in HEK293 cells; note: nearly all actives have a fitted effect of over 50% in size
MARV entry inh = qHTS for inhibitors of binding or entry into cells for Marburg Virus; 1.8% of 300,000 active; Marburg virus pseudotyped entry inhibition, cell reporter; Potency, µM (highest dose often 37.8 µM), without a hit: at the top dose activity change, negative = inhibition, most hits filed as inhibitors; calls by dose curve; tested in HEK293 cells
* hit, by the source's call; ? = inconclusive; . = no result shown; ! = not active in a repeat; [ ] = another dose, or the depositor's remark. Unless noted, calls come from the whole dose curve; as a rule, active = well fitted curve in the direction sought with a large enough effect; inconclusive = small, poorly fitted or top-dose-only effect, or another doubt; inactive = no such curve, though single readings can be large; an effect the other way counts as inactive or inconclusive. Unless noted, % is set by controls: 0 for no effect and ±100 for the full control effect; potency is the fitted concentration of half-maximal effect.

SMILES	AmpC detergent	AMA1 RON2 block	AmpC no deterg	Lassa entry inh	MARV entry inh
COC(=O)C1(C(=O)OC)NOC2C(=O)N(c3ccc(Cl)cc3Cl)C(=O)C21 (stereo not given)	5%	15%	4.5µM*	10%	3%
Cc1ccc(NC(=O)C2(C)Cc3ccccc3C(=O)O2)c(C)c1 (stereo not given)	14%	.	.	?	6%[46.1 µM]
CCCCN(C)CC(O)Cn1cc(/C=C/C(=O)c2ccc(C)cc2)c2ccccc21 (stereo not given)	2%	-16%	55%	?	?
CCCCOC(=O)Nc1ccc(N2CCOCC2)cc1	2%	-14%	-14%	12%	?
Cc1ccc(NC(=O)CCCn2c3ccccc3c(=O)c3cc(C)ccc32)c(Br)c1	-4%	.	.	2.8µM*	.
CCCCCc1cc(=O)oc2c(C(CCN3CCCC(C)C3)c3ccc(N(C)C)cc3)c(OC)cc(OC)c12 (stereo not given)	1%	14µM*	122%	.	.
Cc1c(C(=O)NCC(c2ccco2)N2CCCC2)sc2ccccc12 (stereo not given)	.	0%	8%	-1%[46.1 µM]	11µM*
CN(Cc1ccc(Cl)s1)C(=O)CCl	?	10%	-24%	11µM*	?
Cn1c(COc2ccccc2Br)nc2ccccc21	3%	-2%	-12%	.	.
O=C(NC(=S)NCc1ccccc1)c1ccccc1	-6%	3%	-16%	?	-14%[46.1 µM]
O=c1c(O)c(-c2cc(O)c(O)c(O)c2)oc2cc(O)cc(O)c12	?	?	-42%	?	22µM*
Cc1ccc(S(=O)(=O)N2CCN(C(=O)c3cc4c(C)nn(-c5ccccc5C)c4s3)CC2)cc1	-1%	-8%	40%	?	18µM*
C=CC[C@@H]1C=C[C@H](ON=C(C)CCN2CCCCc3nc(C)c(C)cc32)[C@H](CO)O1	.	.	.	.	-23%[14.2 µM]
O=[N+]([O-])c1ccc(N2CCN(S(=O)(=O)Cc3ccccc3)CC2)cc1N1CCOCC1	-14%	9%	-8%	13µM*	?
COCCN1C(=O)NC(c2cccc(F)c2)C(C(C)=O)=C1C (stereo not given)	.	.	.	.	-6%[14.2 µM]
O=C(COC(=O)CC(c1ccccc1)c1ccccc1)NCc1ccccc1	-7%	0%	24%	12µM*	1%
COc1ccc(/C=N/Nc2cc(N(C)C)nc(N(C)C)n2)cc1	-8%	?	-15%	?	4.5µM*
CCOC(=O)c1[nH]c2c(c1Cc1ccccc1)C(=O)CC(c1ccccc1)C2 (stereo not given)	-2%	.	.	-29%[46.1 µM]	?
COc1cc2nc(N3CCN(C(=O)OCc4ccccc4)C(C(=O)NC(C)(C)C)C3)nc(N)c2cc1OC (stereo not given)	.	.	.	?	11µM*
Cc1cc(-c2ccc(S(=O)(=O)Nc3ccccc3F)s2)on1	0%	.	.	?	.
Cc1ccc(NC(=O)c2cc(S(=O)(=O)N3CCc4ccccc43)cn2C)c(Cl)c1	-1%	.	.	10%[46.1 µM]	.
Fc1ccc(C(c2ccc(F)cc2)N2CCN(C/C=C/c3ccccc3)CC2)cc1	2%	?	-6%	13µM*	7.1µM*
CN1C2CCC1CC(OC(c1ccccc1)c1ccc(Cl)cc1)C2 (stereo not given)	.	.	.	.	3.2µM*
Cc1c(C)n(CCCN(C)C)c2ncnc(Nc3ccccc3)c12	-5%	-2%	11%	.	.
O=[N+]([O-])c1nn(-c2ccc3c(c2)OCCO3)n(O)c1=Nc1ccc(Cl)cc1	-8%	-11%	-28%	?	?
SMILES	AmpC detergent	AMA1 RON2 block	AmpC no deterg	Lassa entry inh	MARV entry inh
CC(=O)Nc1cccc(-c2cc3c(c4c2ccn4C)C2CCC3C2)c1 (stereo not given)	.	.	.	4%[46.1 µM]	.
CCOc1ccc(S(=O)(=O)N(C)c2ccc(OCC(=O)NCc3ccc(C(=O)OC)cc3)cc2)cc1	2%	-9%	-16%	3.2µM*	2%[46.1 µM]
CCOC(=O)c1cc2c(=Cc3ccc(N(C)C)cc3)c3ccccc3n2[n+]1C	.	20µM*	.	11µM*	?
O=[N+]([O-])c1ccc(S(=O)(=O)CC(CN2CCOCC2)N2CCOCC2)cc1 (stereo not given)	5%	-13%	-16%	?	?
COc1ccc(Cl)cc1C(=O)C1CCCN(Cc2cnc(C)s2)C1 (stereo not given)	-10%	-24%	-16%	11µM*	3%[46.1 µM]
O=C(Nc1ccc(N2CCCCC2)cc1)c1ccc([N+](=O)[O-])o1	-5%	-27%	-24%	?	?
O=C(N/N=C/c1cc([N+](=O)[O-])ccc1Cl)c1cc(-c2ccccc2)nc2ccccc12	?	3%	-12%	.	.
C#CCCCO/N=C1\C[C@@H](O)[C@@H](O)[C@@H]2[C@@H]3C(=O)N(c4ccc(F)cc4F)C(=O)[C@@H]3CC[C@H]12	.	.	.	.	-6%[14.2 µM]
COC(=O)c1[nH]c2cc(OC)ccc2c1NC(=O)CN1CCN(c2cccc(C)c2)C(C)C1 (stereo not given)	-3%	-26%	51%	?	16µM*
CC1(C)Cc2c(C#N)c(SCC(=O)c3ccccc3)nc(N3CCOCC3)c2CS1	?	-18%	-1%	18µM*	-29%
O=C(Nc1cccc(Cl)c1)c1ccc2c(c1)OCCO2	?	8%	-29%	?	?
COc1ccc(C(CC(=O)NCc2ccccc2Cl)N2Cc3ccccc3C2=O)cc1OC (stereo not given)	6%	.	.	-19%[46.1 µM]	.
CCn1nc(-c2ccccc2)nc2c(=O)n(C)c(=O)nc1-2	-2%	-1%	-11%	?	0.89µM*
O=C(CCCSc1ccccc1)Nc1nc(-c2ccco2)c(-c2ccco2)s1	-5%	?	28µM*	?	?
O=C(C(NS(=O)(=O)c1cccs1)c1ccccc1)N1CCN(c2ccccc2F)CC1 (stereo not given)	-2%	-1%	-14%	7.3µM*	?
O=C(Nc1ccc2c(c1)OCO2)c1cc(-c2ccc(O)cc2)on1	-4%	10%	-19%	6%[46.1 µM]	7.9µM*
CCCCOC(=O)c1ccc(NC(=O)CSc2nc3c(c(=O)[nH]2)CCC3)cc1	24%	.	.	-14%[46.1 µM]	17%[46.1 µM]
CCOC(=O)CC1C(=O)NCCN1S(=O)(=O)c1ccc(Cl)cc1 (stereo not given)	0%	18%	-11%	-3%	-12%
Cc1[nH]c(=O)c(C(=O)/C=C/c2ccccc2F)c2c1CCCC2	-2%	-7%	-20%	10µM*	12µM*
CCOc1ccc(/C=C/c2nc(C#N)c(N3CCC(C)CC3)o2)cc1	23%	.	.	?	?
CC1CN(CCCSc2ccc(Cl)cc2)CC(C)O1 (stereo not given)	-6%	-22%	-6%[2.29 µM]	-7%	-25%[46.1 µM]
Cc1ccc(/C=C/c2onc(C)c2S(=O)(=O)N2CCC(C(=O)NCc3ccc(OC(C)C)cc3)CC2)cc1	19%	.	.	-7%[46.1 µM]	.
O=C(c1ccccc1)c1ccc2ccccc2c1	.	28%	.	3%[46.1 µM]	6%[46.1 µM]
Cc1nnc(Sc2cc(NCCO)c([N+](=O)[O-])c3nonc23)s1	?	-4%	-57%	?	?
